Hits are enriched below; roughly 4% of the tested compounds scored in any of these assays.
RecA intein inh: inhibitors of M. tuberculosis RecA intein splicing; inhibition, % (test concentration not listed); P9WHJ3; cell-free RecA intein splicing, fluorescence; 290,000 tested, 0.75% active; in the data active = inhibition above about 30%; inconclusive = no clear call, values can overlap the other calls
GDH-TPI counter-1: counter-screen for M. tuberculosis FBA inhibitors: GDH-TPI coupled enzymes | GDH-TPI coupled enzyme counterscreen, NADH absorbance | inhibition, % at 4.8 µM | 360,000 tested, 1.2% active | AID 588335; in the data active = inhibition above about 30%
Mtb UGM inh: blocks M. tuberculosis UGM enzyme | inhibition, % at 10 µM | 320,000 tested, 0.06% active | purified UGM, fluorescence polarization probe displacement; in the data active = inhibition above about 10%, passing the limit was not always enough; inconclusive = no clear call, values can overlap the other calls
Target sequence (P9WIQ1 whole entry, looked up): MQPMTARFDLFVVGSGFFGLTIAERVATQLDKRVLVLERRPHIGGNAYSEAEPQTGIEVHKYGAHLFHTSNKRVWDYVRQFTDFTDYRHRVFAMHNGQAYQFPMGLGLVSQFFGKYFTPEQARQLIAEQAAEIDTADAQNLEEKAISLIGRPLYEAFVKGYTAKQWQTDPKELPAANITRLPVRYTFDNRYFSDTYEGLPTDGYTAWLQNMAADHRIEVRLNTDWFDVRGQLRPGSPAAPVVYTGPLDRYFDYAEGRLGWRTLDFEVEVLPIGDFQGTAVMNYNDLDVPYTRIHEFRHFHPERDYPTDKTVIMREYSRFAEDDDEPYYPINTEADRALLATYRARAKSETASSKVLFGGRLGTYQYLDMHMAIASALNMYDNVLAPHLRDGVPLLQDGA
Mtb FBA inh: inhibitors of M. tuberculosis fructose-bisphosphate aldolase. purified M. tuberculosis FBA, fluorescence read-out. inhibition, % at 1 µM. 360,000 tested, 2.3% active
Target sequence (P9WQA3 whole entry, looked up): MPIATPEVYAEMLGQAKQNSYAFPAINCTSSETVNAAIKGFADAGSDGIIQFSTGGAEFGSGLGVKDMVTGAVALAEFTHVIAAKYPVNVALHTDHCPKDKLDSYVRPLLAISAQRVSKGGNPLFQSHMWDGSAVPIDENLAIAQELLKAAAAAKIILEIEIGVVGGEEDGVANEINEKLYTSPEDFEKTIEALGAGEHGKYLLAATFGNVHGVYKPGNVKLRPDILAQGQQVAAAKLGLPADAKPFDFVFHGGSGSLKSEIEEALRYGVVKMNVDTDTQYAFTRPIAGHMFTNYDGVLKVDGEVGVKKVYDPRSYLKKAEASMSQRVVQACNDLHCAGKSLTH
Rv3671c protease: inhibitors of M. tuberculosis serine protease Rv3671c; 320,000 tested, 0.048% active; AID 2606; inhibition, % at 5.96 µM; in the data active = inhibition above about 38%;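 also: extracellular domain of Rv3671c used as enzyme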
Mtb bLac sens: beta-lactam sensitization of Mtb H37Rv; inhibition, % at 25 µM; 330,000 tested, 0.27% active; M. tuberculosis H37Rv growth with meropenem, percent inhibition; AID 434955; call rule not given here;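 also: growth measured after seven days incubation then overnight dye step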
Mtb FBA confirm: Mtb FBA inhibition, confirmed. shares compounds with Mtb FBA inh. purified M. tuberculosis FBA, fluorescence read-out. inhibition, % at 1 µM. 5,600 tested, 78% active. AID 651616
GDH-TPI counter-2: inhibits GDH-TPI coupling enzymes, flagging Mtb FBA hits; shares compounds with Mtb FBA inh; GDH-TPI coupled enzyme counterscreen, fluorescence; inhibition, % at 1 µM; 5,600 tested, 81% active; AID 652141; in the data active = inhibition above about 10%
Each line names hits and unclear results; the compound was inactive in the other large screens (follow-up assays come after a bar, where shown). Rule as the data show it, unless noted: active = inhibition above about 27%; inactive = the rest.

CCc1ccc2oc(-c3ccc(NC(C)=O)cc3)nc2c1	Mtb FBA inh 68.9 | Mtb FBA confirm 180.7 | GDH-TPI counter-2 125.8
CCCOc1ccc(-c2nc(C#N)c(N3CCN(C)CC3)o2)cc1	Mtb FBA inh 40 | Mtb FBA confirm inactive | GDH-TPI counter-2 inactive
CCC(=O)Nc1cc2nn(-c3ccc(OC)cc3)nc2cc1C	Mtb FBA inh 66 | Mtb FBA confirm 39 | GDH-TPI counter-2 28
COc1cc2c3nc4n(c(=O)c3n(CC(=O)NCC3CCCO3)c2cc1OC)CCS4 (stereo unspecified)	Mtb FBA inh 62.6 | Mtb FBA confirm 179.8 | GDH-TPI counter-2 174.2
O=C1c2ccccc2NC(c2ccccc2)N1c1ccc(O)cc1 (stereo unspecified)	none
CCS(=O)(=O)Nc1c(C(=O)OC)[nH]c2ccccc12	none
CCOc1ccccc1N1CC(O)=C(c2nc3ccccc3s2)C1=N	none
Cc1cc(OC(C)C(=O)NC2CC(C)(C)NC(C)(C)C2)c2c(C)c(C)c(=O)oc2c1 (stereo unspecified)	Mtb FBA inh 70.9 (no result: RecA intein inh, Mtb UGM inh, Rv3671c protease, Mtb bLac sens) | Mtb FBA confirm active | GDH-TPI counter-2 active
COC(=O)Cc1c[nH]c2cccc(OCC(O)CN(Cc3ccccc3)C(C)C)c12 (stereo unspecified)	Mtb FBA inh 29.3 | Mtb FBA confirm inactive | GDH-TPI counter-2 25.3
Cn1c(=O)c2cc(NC(=O)Cc3cccnc3)ccc2n1-c1ccc2ccccc2c1	none (no result: RecA intein inh, Mtb UGM inh, Rv3671c protease, Mtb bLac sens)
CCCCn1cc(C(=O)c2cc(Br)ccc2O)cc(C#N)c1=O	none
O=C(NCc1ccccc1)C(c1ccc(F)cc1)N(C(=O)c1csnn1)c1ccccc1 (stereo unspecified)	none
O=C(Nc1ccc(Cl)c(Cl)c1)C1CCCCC1	none (no result: RecA intein inh)
COc1ccc(NC(=O)c2ccc(Cl)nc2)cc1S(=O)(=O)N1CCOCC1	none (no result: RecA intein inh)
COc1ccc(CCc2nnc(N)s2)cc1OC	none
O=c1[nH]c(CSc2ccccn2)nc2c1oc1ccccc12	none
CCC(C)NS(=O)(=O)c1cc2c3c(c1)CCN3C(=O)CC2 (stereo unspecified)	none
CCCN(CCC)C(=O)c1cc2c(=O)[nH]c3ccc(C)cc3c2s1	none
FC(F)(F)c1nc2ccccc2n2c(-c3ccc(Cl)cc3)nnc12	Mtb FBA inh 61 | Mtb FBA confirm inactive | GDH-TPI counter-2 inactive
CCCNC(=O)C[C@@H]1C[C@H]2c3cc(NC(=O)c4ccc5c(c4)OCO5)ccc3O[C@H]2[C@@H](CO)O1	none (no result: RecA intein inh, Mtb UGM inh, Rv3671c protease, Mtb bLac sens)
O=C(Nc1ccccc1Cl)c1ccc(S(=O)(=O)NCC2CCCO2)cc1 (stereo unspecified)	none
C/C(=C\COc1ccc2ccc(=O)oc2c1)CC[C@@H](O)C(C)(C)O	Mtb FBA inh 83 (no result: RecA intein inh) | Mtb FBA confirm inactive | GDH-TPI counter-2 inactive
CCOC(=O)NN1C(=O)c2ccccc2NC1c1cccs1 (stereo unspecified)	Mtb FBA inh 31 | Mtb FBA confirm 82 | GDH-TPI counter-2 70
CSCCC(NS(=O)(=O)c1ccccc1)C(=O)OCc1cc(=O)oc2cc(O)ccc12 (stereo unspecified)	none
Cc1oc2cc(O)ccc2c(=O)c1Oc1ccc(F)cc1	Mtb FBA inh 103 | Mtb FBA confirm inactive | GDH-TPI counter-2 inactive
O=C(NN=Cc1ccc(O)cc1O)c1ccccc1NS(=O)(=O)c1cccs1	Mtb FBA inh 40.8 (no result: RecA intein inh) | Mtb FBA confirm inactive | GDH-TPI counter-2 inactive
CC(SCc1cc(=O)n2c([nH]c3ccccc32)c1C#N)C(=O)O (stereo unspecified)	none
Cc1onc(-c2ccccc2Cl)c1C(=O)Nc1nnc(-c2ccc(F)cc2)s1	none
COC(=O)c1sc2nc(C)cc(C)c2c1N	Mtb FBA inh 38 | Mtb FBA confirm inactive | GDH-TPI counter-2 inactive
Cn1c2ccccc2c(=O)c2cc(C#CC3=CCCCC3)ccc21	Mtb FBA inh 86 (no result: RecA intein inh) | Mtb FBA confirm 151 | GDH-TPI counter-2 113
O=C1c2ccccc2NC(c2ccc(F)cc2)N1Cc1ccccc1 (stereo unspecified)	Mtb FBA inh 56.5 | Mtb FBA confirm 79.1 | GDH-TPI counter-2 54.9
CCOC(=O)CN(c1ccccn1)S(=O)(=O)c1ccccc1	Mtb FBA inh 35 | Mtb FBA confirm inactive | GDH-TPI counter-2 inactive
CC1CCCCC1NC(=O)CN1CCC(NC(=O)C(C)(C)C)CC1 (stereo unspecified)	none (no result: RecA intein inh, Mtb UGM inh, Rv3671c protease, Mtb bLac sens)
CC(=O)N/C(=N\c1nc(C)cc(C)n1)Nc1ccc(Cl)cc1Cl	none
CCOC(=O)CNc1c(-c2ccc(Cl)cc2)nc2cnccn12	Mtb FBA inh 68 | Mtb FBA confirm 56 | GDH-TPI counter-2 50
O=C(CN1C(=O)/C(=C\c2cccc(Br)c2)Oc2ccccc21)NCCCN1CCOCC1	Mtb FBA inh 33.4 | Mtb FBA confirm 161.8 | GDH-TPI counter-2 130.4
Cc1cc(C)c(C(=O)CN2C(=O)C(=O)N(C3CCCC3)C2=O)cc1C	none (no result: RecA intein inh)
COc1ccc(CN2CCC(=O)N([C@H](CO)CC(C)C)CC2)cc1	none
Cc1cc(C)n(-c2nc(NCc3cccnc3)c3c4c(sc3n2)COC(C)(C)C4)n1	Mtb FBA inh 62.9 | Mtb FBA confirm 80.5 | GDH-TPI counter-2 62.7
Cc1nc(Cn2c3ccc(NC(=S)NC4CCCCC4)cc3c(=O)n2C)cs1	Mtb FBA inh 28 (no result: RecA intein inh, Mtb UGM inh, Rv3671c protease, Mtb bLac sens) | Mtb FBA confirm 73 | GDH-TPI counter-2 49
COCCCNC1=C(Cl)C(=O)c2ccccc2C1=O	none
COc1ccc(C(CNC(=O)c2ccc(-n3cnnn3)cc2)N2CCOCC2)cc1 (stereo unspecified)	Mtb FBA inh 43 | Mtb FBA confirm 175 | GDH-TPI counter-2 153
CCOc1ccc(NC(=O)COC(=O)CN2CCCCCC2=O)cc1	none (no result: RecA intein inh)
COc1ccc(Nc2nc(Nc3ccc(OC)cc3)nc(SC3=NCCS3)n2)cc1	Mtb FBA inh 41 | Mtb FBA confirm 116 | GDH-TPI counter-2 77
CCOc1ccc(N(CC(=O)Nc2c(C)cccc2C)S(=O)(=O)c2c(C)[nH]c(=O)[nH]c2=O)cc1	Mtb FBA inh 91 | Mtb FBA confirm 85 | GDH-TPI counter-2 53
CC(C)=CCn1c2ccc(NC(=S)NC3CC3)cc2c(=O)n1C	Mtb FBA inh 31 (no result: RecA intein inh, Mtb UGM inh, Rv3671c protease, Mtb bLac sens) | Mtb FBA confirm 88 | GDH-TPI counter-2 74
O=C(O)CNc1ccccc1C(=O)O	Mtb FBA inh 58 | Mtb FBA confirm inactive | GDH-TPI counter-2 inactive
C[C@H](CO)N1C[C@H](C)[C@@H](CN(C)S(=O)(=O)c2cn(C)cn2)Oc2ccc(NC(=O)Cc3ccccc3)cc2C1=O	none (no result: RecA intein inh)
COc1cccc(CC(=O)Nc2ccc3c(c2)c(=O)n(C)n3-c2ccc(C(C)(C)C)cc2)c1	none (no result: RecA intein inh, Mtb UGM inh, Rv3671c protease, Mtb bLac sens)
O=C(O)Cn1c(=O)c(-c2ccccc2)nc2ccccc21	Mtb FBA inh 56.5 | Mtb FBA confirm 118.8 | GDH-TPI counter-2 87.9
CC(=O)N1CCN(Cc2nc3ccc(Cl)cc3n2CCO)CC1	none
O=c1[nH]cnc2sc3c(c12)CCN(Cc1ccccc1)C3	Mtb FBA inh 47 | Mtb FBA confirm 122 | GDH-TPI counter-2 94
O=c1cnc2ccccc2n1Cc1ccccc1	none (no result: RecA intein inh, Mtb UGM inh, Rv3671c protease, Mtb bLac sens)
Cc1ccc(NC(=O)c2ccccc2)cc1	none
Cc1ccc(-c2nnc(-c3cccs3)o2)cc1	Mtb FBA inh 54.5 | Mtb FBA confirm 61.3 | GDH-TPI counter-2 48.6
Cc1c(C(C)C[C@H](C)O)oc(=O)c2c1Oc1c(C)c(C(C)C[C@H](C)O)oc(=O)c1C2 (stereo partly specified)	none (no result: RecA intein inh)
CC1CCC2(CC1)NC(=O)N(NC(=O)C1CCN(C(=O)c3ccc(Cl)cc3)CC1)C2=O (stereo unspecified)	none (no result: RecA intein inh, Mtb UGM inh, Rv3671c protease, Mtb bLac sens)
Cc1ccc(CS(=O)(=O)c2ncc(Cl)c(C(=O)Nc3ccc(OC(F)F)cc3)n2)cc1	none
CCN1CCN(c2ccc(S(=O)(=O)N3CCOCC3)cc2NC(=O)CC(NC(C)=O)c2ccccc2)CC1 (stereo unspecified)	none (no result: RecA intein inh, Mtb UGM inh, Rv3671c protease, Mtb bLac sens)
Cc1cc(C)c2c(N)c(C(=O)Nc3ccccc3Br)sc2n1	Mtb FBA inh 42 | Mtb FBA confirm 152 | GDH-TPI counter-2 117
CCCC(=O)Nc1ccc(-c2nc3cc(C)ccc3o2)cc1	Mtb FBA inh 96 | Mtb FBA confirm 76 | GDH-TPI counter-2 77
